RORgamma inh: ROR gamma (mouse) transcription inhibition | Drosophila S2 Gal4-RORgamma UAS-luciferase reporter, 20 h | P51450 | actives 5.4% (n = 310,000) | Potency, µM (titrated, usually from 53.6 µM), actives largely listed as inhibitors; further: nearly all actives have a fitted effect of over 60% in size
Target sequence (P51450 whole entry, looked up, the tested form may be a part): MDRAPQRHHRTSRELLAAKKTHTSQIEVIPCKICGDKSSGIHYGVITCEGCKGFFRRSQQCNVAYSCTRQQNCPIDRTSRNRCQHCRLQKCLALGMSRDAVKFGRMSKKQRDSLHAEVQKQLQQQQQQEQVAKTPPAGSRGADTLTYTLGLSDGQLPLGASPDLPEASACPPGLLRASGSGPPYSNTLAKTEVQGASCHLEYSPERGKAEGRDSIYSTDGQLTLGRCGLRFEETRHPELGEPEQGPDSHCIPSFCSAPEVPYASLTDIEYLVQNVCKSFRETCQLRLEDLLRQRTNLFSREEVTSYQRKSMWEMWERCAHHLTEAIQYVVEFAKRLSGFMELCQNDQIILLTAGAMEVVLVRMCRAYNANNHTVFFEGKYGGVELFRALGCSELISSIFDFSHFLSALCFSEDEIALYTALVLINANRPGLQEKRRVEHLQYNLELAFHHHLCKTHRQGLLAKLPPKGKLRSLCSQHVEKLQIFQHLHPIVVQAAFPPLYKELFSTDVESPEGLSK
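Stable Schneider cell line, Gal4 DNA-binding domain fused to ROR gamma, UAS-luciferase. Cmpd 1 hr RT → CuSO4 700 uM final → 20 hr RT → luciferase reagent 10 min → luminescence.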
Gal4-VP16 FLuc: Gal4-VP16 reporter inhibition counter-screen | actives 3.5% (n = 310,000) | Drosophila S2 Gal4-VP16 UAS-luciferase, luminescence, 20 h | Potency, µM (series often up to 53.6 µM), actives largely listed as inhibitors;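 further: Gal4-VP16 expression switched on by copper sulfate through the metallothionein promoter; nearly all actives have a fitted effect of over 50% in size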
Coupling enz: inhibits coupling enzyme system, counter-screen for aldolase hits; actives 0.67% (n = 290,000); activity change, negative = inhibition, % at 58.2 µM, hits read low; AID 2472; coupling enzyme system counterscreen, AmpLite Red fluorescence; in the data active means activity change below about -30%
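Fluorescence at 525 nm excitation and 598 nm emission measured inhibition of the coupled detection system without aldolase. Compounds (at 57.5 uM final) were preincubated 10 min at room temperature with coupling enzyme reagent before a 20 min substrate/AmpLite Red step.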
GALK inh: galactokinase (human) inhibition; P51570; Purified GALK, Kinase-Glo residual ATP luminescence; Potency, µM (titrated, usually from 57.5 µM), actives largely listed as inhibitors; actives 0.007% (n = 270,000)
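Quantitative HTS: GALK 5 nM, ATP 35 uM, galactose 100 uM, 1 h room temperature, then luciferase-based ATP detection.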
rTrxR1 inhibitor: inhibitors of rat thioredoxin reductase 1; O89049; recombinant rTrxR1, NADPH fluorescence consumption, selenite substrate; Potency, µM (series often up to 114 µM), usual class: inhibitors; actives 1% (n = 390,000); further: nearly all actives have a fitted effect of over 65% in size
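Rat TrxR1 (90 nM in the dispensed reagent) was pre-reduced with 400 uM NADPH for 5 min at room temperature, then incubated with compound for 15 min. After 400 uM selenite was added, NADPH fluorescence (Ex 340/Em 450 nm) was followed for 8 min.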
TrxR1 substrate: rat thioredoxin reductase 1 substrate activity; O89049; actives 0.01% (n = 390,000); purified TrxR1 substrate turnover, NADPH consumption readout; AID 588456; Potency, µM (titrated, usually from 114 µM); further: nearly all actives have a fitted effect of over 50% in size
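Rat TrxR1, dispensed at 90 nM, was prereduced with 400 uM NADPH (final) for 5 min at ~22 deg C, then incubated with compound 15 min before 400 uM selenite. A first-read NADPH fluorescence drop versus no-compound background flagged substrates.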
Large screens that a line does not name were inactive. A selection: hits, their analogues and other compounds. The true share with any hit is near 5.9%. Unless noted, the call rests on the fitted dose curve; in most records, active means well fitted curve in the direction sought with a large enough effect; inconclusive means small, poorly fitted or top-dose-only effect, or another doubt; inactive means no such curve, though single readings can be large; an effect the other way counts as inactive or inconclusive.

C=CCOc1ccc(C(=O)N(Cc2ccc(N(C)C)cc2)C2CCS(=O)(=O)C2)cc1 (stereo unspecified)	RORgamma inh inconclusive
CC(C)C(=O)NC(CC(=O)O)c1ccccc1 (stereo unspecified)	none
COc1ccc(OCCn2cc(/C=N/NC(=O)c3ccncc3)c3ccccc32)cc1	RORgamma inh 5µM, Gal4-VP16 FLuc 8.9µM
O=C(CS(=O)(=O)c1ccccc1)Nc1ccccc1Br	none (no result: RORgamma inh, Gal4-VP16 FLuc, Coupling enz, GALK inh)
Cc1nc2ccccc2cc1OCc1ccc(Cl)cc1	RORgamma inh inconclusive, Gal4-VP16 FLuc 3.5µM
CCOC(=O)c1nnn(-c2nonc2-n2cccc2)c1CCl	rTrxR1 inhibitor 13µM
CC(C)NC(=S)N=Nc1c(O)[nH]c2ccc(C(C)C)cc12	RORgamma inh 5µM, Gal4-VP16 FLuc 4.5µM
COC(=O)C1=C(C(=O)OC)SC2(S1)C(C(=O)OC)=C(C(=O)OC)SC1=C2c2cc(C)cc(C)c2NC1(C)C	RORgamma inh 13µM
COCCCNC(=S)NNC(=O)c1ccccc1Br	RORgamma inh 2.5µM
CS(=O)(=O)c1ccccc1-c1nnc(NC(=O)Cc2ccccc2)o1	RORgamma inh 11µM, Gal4-VP16 FLuc inconclusive (no result: Coupling enz)
O=C1C(C=Nc2ccccc2)=C(O)c2ccccc21	RORgamma inh inconclusive, Gal4-VP16 FLuc 11µM
CN1CC=C2C(C#N)=C(N)C(C#N)(C#N)[C@H](c3cccc(Cl)c3)C2C1 (stereo partly specified)	Coupling enz -36.4
CCCn1c(C(C)NC(C)=O)nc2ccccc21 (stereo unspecified)	none
O=C(NC(=S)Nc1cccc(Cl)c1N1CCCCC1)c1ccc2c(c1)OCCO2	RORgamma inh 2.5µM, Gal4-VP16 FLuc 4.5µM
COc1ccc2[nH]c3c(NCCC4=CCCCC4)ncnc3c2c1	RORgamma inh inconclusive, Gal4-VP16 FLuc 7.1µM
O=C(CCc1nc2ccccc2[nH]1)N1CCN(C(=O)c2ccco2)CC1	none (no result: GALK inh)
NS(=O)(=O)Nc1c(Br)cc(Br)c2cccnc12	rTrxR1 inhibitor 28.2µM (no result: RORgamma inh, Gal4-VP16 FLuc, Coupling enz, GALK inh)
CC12CCC(C(=O)N(NC(=O)c3cccnc3)C1=O)C2(C)C (stereo unspecified)	none
CC(=O)N1N=C(c2ccc([N+](=O)[O-])cc2)CC1c1ccccc1Cl (stereo unspecified)	none
Cc1ccc(C(=O)N/N=C\C=C\c2ccccc2[N+](=O)[O-])cn1	Gal4-VP16 FLuc inconclusive
COc1ccc(OCC(=O)NC2CCSc3ccccc32)cc1 (stereo unspecified)	none (no result: RORgamma inh, Gal4-VP16 FLuc, Coupling enz, GALK inh)
Cc1cccc(NC(=O)C2CCN(c3cnccn3)CC2)c1	none (no result: RORgamma inh, Gal4-VP16 FLuc, Coupling enz, GALK inh)
CC1(C)CCC(C)(C)NC(=S)N1	RORgamma inh 8.9µM, Gal4-VP16 FLuc inconclusive, rTrxR1 inhibitor inconclusive
COC(=O)CSc1[nH]c2ccc(Br)cc2c1[N+](=O)[O-]	rTrxR1 inhibitor 11µM
COc1ccc(C2CC(=O)Oc3cc(C)c(Cl)c(C)c32)cc1 (stereo unspecified)	RORgamma inh inconclusive, Gal4-VP16 FLuc 32µM (no result: GALK inh)
OC[C@H]1NC[C@H](O)[C@@H](O)[C@@H]1O	none (no result: GALK inh, rTrxR1 inhibitor, TrxR1 substrate)
CCN(CC)CCCNC(=O)c1cn(CC(C)C)c(=O)c2c1c1ccccc1n2C	none (no result: GALK inh)
CCCc1[nH]nc2c1C(c1cc(OC)cc(OC)c1)C(C#N)=C(N)O2 (stereo unspecified)	none
CCOc1ccc(NC(=O)CSc2nc3cccnc3n2CC)cc1	none
CCC(=O)NC(=S)Nc1ccc(NC(=S)NC(=O)c2ccc(C)cc2)cc1	RORgamma inh inconclusive
O=C(NC(=S)N1CCN(Cc2ccc3c(c2)OCO3)CC1)c1ccc(Cl)cc1	RORgamma inh 0.45µM, Gal4-VP16 FLuc 0.63µM
CCCc1ccc(-c2ccc(F)c(N)c2)nc1	RORgamma inh 4.5µM, Gal4-VP16 FLuc inconclusive (no result: GALK inh)
O=C1C(Br)=C(c2ccccc2)C(c2ccccc2)=C1c1ccccc1	rTrxR1 inhibitor 0.708µM (no result: RORgamma inh, Gal4-VP16 FLuc, Coupling enz, GALK inh)
CC1(C)COC(c2ccc(F)c([N+](=O)[O-])c2)=N1	rTrxR1 inhibitor 18µM
Cc1ccc(-c2csc(NC(=O)CSC3=NCCS3)n2)cc1	Gal4-VP16 FLuc 13µM
Cc1ccc(NC(=O)C2COc3ccccc3O2)c(C)c1 (stereo unspecified)	none
CCN(CC)S(=O)(=O)c1cccc(C(=O)N/N=C/c2ccccn2)c1	RORgamma inh 8.91µM, Gal4-VP16 FLuc inconclusive
CC(C)C1Oc2cc3oc(=O)ccc3cc2C1=O (stereo unspecified)	none
O=[N+]([O-])c1ccc(Sc2n[nH]c(-c3ccc(Cl)cc3Cl)n2)nc1	RORgamma inh 0.891µM, Gal4-VP16 FLuc 7.08µM
CCOC(=O)C1=C(C)NC(=O)NC1/C=C\c1ccccc1 (stereo unspecified)	none
CCOc1ccccc1Nc1nc2c(S(=O)(=O)c3ccc(C)cc3)nnn2c2ccsc12	none (no result: RORgamma inh, Gal4-VP16 FLuc, Coupling enz, GALK inh)
Cc1cc(C)c2nc(NNC(=O)c3ccc(S(=O)(=O)N4CCc5ccccc5C4)cc3)sc2c1	RORgamma inh 1.6µM, Gal4-VP16 FLuc 3.2µM (no result: GALK inh)
O=C(Nc1nc2ccc(F)cc2s1)c1nc(S(=O)(=O)Cc2ccccc2)ncc1Cl	rTrxR1 inhibitor 3.55µM (no result: RORgamma inh, Gal4-VP16 FLuc, Coupling enz, GALK inh)
Cn1cc([C@@H]2C[C@H]3CN(Cc4cccc(Cl)c4)C(=O)[C@]34CCCN24)c(-c2ccccc2)n1	RORgamma inh inconclusive, Gal4-VP16 FLuc 4µM
COCCNC(=O)CN1C(=O)COc2ccc(S(=O)(=O)N3CCOCC3)cc21	none (no result: RORgamma inh, Gal4-VP16 FLuc, Coupling enz, GALK inh)
CC(C)[C@H](NS(=O)(=O)c1ccccc1F)C(=O)OCC(=O)Nc1cccc(S(N)(=O)=O)c1	none (no result: RORgamma inh, Gal4-VP16 FLuc, Coupling enz, GALK inh)
Cc1ccc(CNC(=O)[C@H](C)[C@H]2C[C@]2(C)[C@H](NC(=O)OCc2ccccc2)c2ccccc2)o1	RORgamma inh inconclusive, Gal4-VP16 FLuc inconclusive, rTrxR1 inhibitor 56µM (no result: GALK inh)
Cc1ccc2[nH]c(=O)c(C(c3nnnn3Cc3ccccc3)N3CCc4ccccc43)cc2c1 (stereo unspecified)	Coupling enz -33, rTrxR1 inhibitor inconclusive
CCNC(=S)N/N=C(\C)c1cccc([N+](=O)[O-])c1	RORgamma inh 4µM, Gal4-VP16 FLuc 4.5µM
COc1cc(OC)c(N(C)C(=O)c2cn(C3CCCC3)c(=O)c3c2c2ccccc2n3C)cc1Cl	none (no result: RORgamma inh, Gal4-VP16 FLuc, Coupling enz, GALK inh)
CCCCN(C)CCOc1ccccc1OCC	none
CC(C)(C)c1ccc(NC(=O)CNC2CCCc3ccccc32)cc1 (stereo unspecified)	RORgamma inh inconclusive
CC(C)(C)NC(=S)NC(=O)C12CCC3CC(CC(C3)C1)C2	RORgamma inh 0.71µM
OCCOCCOCCO	none (no result: Coupling enz, GALK inh, rTrxR1 inhibitor, TrxR1 substrate)
CCOc1ccc(N(CC(=O)Nc2ccccc2Cl)S(C)(=O)=O)cc1	none

Source: PubChem BioAssay (National Center for Advancing Translational Sciences (NCATS))
